Assay results as given in PubChem BioAssay AID2642 (Johns Hopkins Ion Channel Center, 2010).
Screen size: about 310,000 compounds; about 3,900 (1.3%) were called active.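 The calls were made as follows: active = compounds whose thallium flux B-score, printed positive for inhibition, exceeds three library SD while starting fluorescence stays within three; inactive = the rest.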 The sample as a whole holds a higher share of actives than the screen did.

These compounds were tested against Potassium voltage-gated channel subfamily KQT member 1 (Homo sapiens) (UniProt P51787) (assay: inhibitors of human KCNQ1 channel, primary screen, cell-based, thallium flux, high-throughput (AID 2642;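 also: channel opened by potassium depolarization with thallium stimulus after 20 min compound exposure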)). Conditions: CHO-K1 KCNQ1, FluxOR thallium flux fluorescence, at 10 µM; hits give high values.
Potassium voltage-gated channel subfamily KQT member 1 (Homo sapiens), sequence (P51787 whole entry, looked up): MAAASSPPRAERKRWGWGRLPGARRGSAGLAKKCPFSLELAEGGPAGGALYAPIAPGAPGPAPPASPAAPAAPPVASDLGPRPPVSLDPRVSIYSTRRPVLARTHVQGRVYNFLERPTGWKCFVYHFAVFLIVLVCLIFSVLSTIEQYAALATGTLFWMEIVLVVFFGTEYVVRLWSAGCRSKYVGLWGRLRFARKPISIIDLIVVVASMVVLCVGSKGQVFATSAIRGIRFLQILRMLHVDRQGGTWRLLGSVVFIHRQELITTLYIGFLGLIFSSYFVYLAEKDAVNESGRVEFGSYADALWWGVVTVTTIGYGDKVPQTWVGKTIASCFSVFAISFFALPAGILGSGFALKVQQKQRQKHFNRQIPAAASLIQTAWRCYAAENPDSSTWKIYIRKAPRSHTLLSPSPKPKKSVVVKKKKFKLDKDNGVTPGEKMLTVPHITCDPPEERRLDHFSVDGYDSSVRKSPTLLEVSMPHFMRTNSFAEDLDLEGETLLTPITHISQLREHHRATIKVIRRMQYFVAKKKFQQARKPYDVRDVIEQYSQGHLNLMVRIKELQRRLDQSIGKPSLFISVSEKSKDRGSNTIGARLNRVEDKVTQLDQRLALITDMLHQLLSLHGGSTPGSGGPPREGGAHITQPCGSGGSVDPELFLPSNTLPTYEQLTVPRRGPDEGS

| SMILES | B-score |
| --- | --- |
| CN(C)/C=C(/C(=O)c1ccc(F)cc1)S(=O)(=O)c1ccc(F)cc1 | inactive |
| CCC1C=C(c2ccccc2)C=CN=C1N(CC)CC (stereo not drawn) | inactive |
| S=C(Nc1cccc(Cl)c1)Nc1ccc2c(c1)OCCO2 | 8 (active) |
| NC(=O)c1cc(-c2cccnc2)nc2ccc(Br)cc12 | inactive |
| COc1ccc(CC(=O)OC(C)C(=O)Nc2ccc(S(N)(=O)=O)cc2)cc1 (stereo not drawn) | inactive |
| CC(=O)Nc1ccc(NC(=O)C(C)OC(=O)C2CC(=O)N(CCc3ccccc3)C2)cc1 (stereo not drawn) | inactive |
| COc1ccc(-c2oc3ncn(Cc4ccco4)c(=N)c3c2-c2ccc(OC)cc2)cc1 | 9 (active) |
| COc1ccc(NC(=O)COc2ccc(C(=O)c3ccc(F)cc3)cc2)cc1S(N)(=O)=O | inactive |
| Cc1ccc(C)c(-n2cc(CN3CCN(C(=O)c4ncn[nH]4)CC3)c(-c3ccccc3)n2)c1 | inactive |
| CCOc1ccc(C(=O)NCC(=O)N2CCCCCCC2)cc1OCC | inactive |
| Cc1c(Cl)cccc1NC(=O)[C@@]1(CC(=O)O)CC(/C=C/c2ccccc2)=NO1 | inactive |
| N#Cc1cccc(Nc2c3c(nc4ccccc24)CCCC3)c1 | inactive |
| COc1ccc(/C=N/n2c(C)cc(C)cc2=O)cc1 | inactive |
| O=C(NC1CC1)C1=C[C@H](c2c[nH]c3ccccc23)C[C@H](OCc2ccc(CO)cc2)O1 | inactive |
| O=C(Nc1cccc(S(=O)(=O)Nc2ccc(Cl)cc2)c1)c1ccc2c(c1)OCCO2 | inactive |
| Cn1nc(-c2ccccc2)c(CO)c1Sc1ccccc1 | inactive |
| CN1C(=O)c2cccc3c(N)ccc(c23)C1=O | inactive |
| COc1cc(/C=C2\CCCc3c2nc2ccccc2c3C(=O)O)cc(Cl)c1O | inactive |
| COc1cc(NC(=O)c2ccccc2NS(=O)(=O)c2ccc(Cl)s2)cc(OC)c1 | 8 (active) |
| Cc1cc(C)cc(N(CC(=O)NCC2CCCO2)S(=O)(=O)c2c(C)noc2C)c1 (stereo not drawn) | inactive |
| Cc1ccc(OCC(=O)Nc2ccccc2C(=O)NC2CC2)cc1C | inactive |
| COc1cc2c3c(c1)/C(=C1/SC(=S)NC1=O)C(=O)N3C(C)(C)C=C2C | inactive |
| O=C(CC1C(=O)NCCN1C(=O)c1ccc([N+](=O)[O-])cc1)Nc1cccc(Cl)c1 (stereo not drawn) | inactive |

| SMILES | B-score |
| --- | --- |
| O=C(CC1C(=O)NCCN1Cc1ccc(-c2ccccc2)cc1)NCc1ccncc1 (stereo not drawn) | inactive |
| O=C(Nc1nc2ccc([N+](=O)[O-])cc2s1)c1ccc(S(=O)(=O)N2CCCc3ccccc32)cc1 | 9 (active) |
| Cc1ccccc1NS(=O)(=O)CCCCC(Cl)(Cl)Cl | inactive |
| Cc1cc(C)c(S(=O)(=O)N2CCCC2CNC(=O)c2ccc3c(c2)OCO3)c(C)c1 (stereo not drawn) | inactive |
| Cc1cccc(N2CCN(C(=O)c3cccc(N4C(=O)C5C6C=CC(C6)C5C4=O)c3)CC2)c1C (stereo not drawn) | inactive |
| Cc1cccc(N2CCC(NCc3c(C(=O)N4CCCCC4)nc4c(C)cccn34)CC2)c1 | inactive |
| COc1ccc(Cl)cc1NC(=O)NC(C)C(C)(C)C (stereo not drawn) | inactive |
| COc1ccccc1CNC(=O)COn1nnc2ccc(S(=O)(=O)N3CCOCC3)cc21 | inactive |
| Cc1ccccc1NC(=O)NCc1ccco1 | inactive |
| OCCN1CCN(c2nnc(-c3ccccc3)c3ccccc23)CC1 | inactive |
| Cn1nc(C(F)(F)F)cc1C(=O)O | inactive |
| CC(C(=O)NC1CCCC1)N(c1ccc(Oc2ccccc2)cc1)S(C)(=O)=O (stereo not drawn) | inactive |
| O=C(O)c1ccc(N/N=C/c2cn(-c3ccccc3)nc2-c2cccs2)cc1 | inactive |
| Cc1ccc(NC2=C(Cl)C(=O)OC2OC(=O)c2ccccc2C)cc1 (stereo not drawn) | inactive |
| N#Cc1c(-c2ccccc2)nc(SCc2cccc(C(F)(F)F)c2)[nH]c1=O | 8 (active) |
| Cc1oc2c(F)c(F)c(F)c(F)c2c1S(=O)(=O)Nc1cccc(C(F)(F)F)c1 | 12 (active) |
| CCCC1CCC(=NNC(=S)NCCc2ccccc2)CC1 (stereo not drawn) | 7 (active) |
| CCCn1c(C)cc(/C=C(\C#N)C(=O)OCC(=O)N(C)c2c(N)n(Cc3ccccc3)c(=O)[nH]c2=O)c1C | inactive |
| COc1ccc(NC(=O)CN2C(=O)COc3ccc(S(=O)(=O)N4CCOCC4)cc32)c(OC)c1 | inactive |
| CCN(CC)CC(=O)Nc1sc2c(c1C(=O)c1ccccc1C)CCC2 | 8 (active) |
| Cc1cccc(-n2cc(CN3CCN(C(=O)c4ncn[nH]4)CC3)c(-c3cccc(F)c3)n2)c1 | 10 (active) |
| CCNC(=O)c1ccc(OCC(=O)Nc2ccc(F)cc2)c(OC)c1 | 6 (active) |
| Cc1cccc(NC(=S)Nc2ccc(Br)cc2)c1 | 6 (active) |

| SMILES | B-score |
| --- | --- |
| CCCCSCCCNC(=O)C1CCC(CNS(=O)(=O)c2ccc(NC(C)=O)cc2)CC1 (stereo not drawn) | inactive |
| Cc1c(CN2CC[C@@H](N3CCN(c4ccccn4)CC3)[C@H](O)C2)[nH]c2ccc(F)cc12 | inactive |
| NC(=O)C1CCN(C(=O)CC2C(=O)NCCN2Cc2cccc(Oc3ccccc3)c2)CC1 (stereo not drawn) | inactive |
| CN(C(=O)c1ccccc1)c1nccnc1C#N | inactive |
| CN1CCN(NC(=O)Nc2ccc(Br)cc2)CC1 | inactive |
| CN(C(=O)CCNC(=O)Cn1ccc2ccccc2c1=O)c1ccc(Br)cc1 | inactive |
| Cc1ccc(C(=O)NCC(=O)NCc2cc(=O)n(C)c(=O)n2C)cc1 | inactive |
| Cn1nccc1C(=O)NC1CCCc2c1cnn2-c1ccccc1F (stereo not drawn) | 6 (active) |
| C=CCn1c(-c2ccc3[nH]c(C)c(C)c3c2)n[nH]c1=S | inactive |
| Cc1cc(=O)n2nc(N3CCCC(C(=O)NCc4ccc(Cl)cc4)C3)sc2n1 (stereo not drawn) | inactive |
| Cc1ccc(NC(=S)NC(NC(=O)Cc2cccc3ccccc23)C(Cl)(Cl)Cl)cc1 (stereo not drawn) | inactive |
| CCc1cc(C(=O)OC)c(NC(=O)CC2Sc3ccc(C(F)(F)F)cc3NC2=O)s1 (stereo not drawn) | inactive |
| COc1cc(/C=C(\C#N)c2nc3ccccc3[nH]2)ccc1O | 9 (active) |
| Cc1nc(N2CCN(c3ccccn3)CC2)c2c(C)c(C(=O)Nc3ccc(F)cc3)sc2n1 | 10 (active) |
| Cc1nnc(SC(C(=O)Nc2cc(Cl)cc(Cl)c2)c2ccccc2)[nH]c1=O (stereo not drawn) | 8 (active) |
| COc1ccc(OC)c(S(=O)(=O)NCCC(C)C)c1 | inactive |
| Cc1nnc(SC(C(=O)c2ccccc2)c2ccccc2)[nH]c1=O (stereo not drawn) | inactive |
| NC1=NC2(CCCCC2)N(c2ccc(F)cc2F)C(N)=N1 | inactive |
| CC(C(=O)Nc1ccc(O)c(C(=O)O)c1)N1C(=O)/C(=C/c2cccs2)SC1=S (stereo not drawn) | inactive |
| CC(=O)c1cc2c(cc1NC(=O)Cn1nc(-c3ccc(F)cc3)ccc1=O)OCO2 | inactive |
| CCOC(=O)N1CCN(C(=O)C2CCN(S(=O)(=O)c3cc(Cl)ccc3OCC)CC2)CC1 | inactive |
| Cc1nc([N+](=O)[O-])nn1C12CC3CC(CC(Br)(C3)C1)C2 | inactive |
